Reference: the supplement of paper PMC11383364

Each compound was assayed on SUM149 (assay: percent difference in area under dose-response curve of relative cell number, RPMI vs HPLM; higher = drug relatively more effective in HPLM than RPMI (negative = less effective in HPLM)). Settings: treatment time: 72 h; dose range: 10-point, 1 nM to 20 µM; media compared: RPMI vs HPLM.

Row | Structure (SMILES) | percent difference in area under dose-response curve
1 | CN(C)CCCn1cc(C2=C(c3c[nH]c4ccccc34)C(=O)NC2=O)c2ccccc21 | 0.14%
2 | CC1(C)C(N(O)C(=O)Nc2ccc(Cl)cc2)N(c2ccc(Cl)cc2)C(=O)N1CC(=O)NN=CC=Cc1ccc([N+](=O)[O-])o1 (centres undefined) [Eeyarestatin_I] | -5.38%
3 | NC1(c2ccc(-c3nc4ccn5c(=O)[nH]nc5c4cc3-c3ccccc3)cc2)CCC1 | 0.884%
4 | Cc1cc(=O)oc2c(C=O)c(O)ccc12 | 5.18%
5 | Cn1cc(-c2ccc3c(c2)CCN3C(=O)Cc2cccc(C(F)(F)F)c2)c2c(N)ncnc21 | 4.03%
6 | Cc1cc(CS(=O)(=O)c2ccccc2)cc(OCc2ccc(CN3CCC[C@@H]3CO)cc2)c1 | 1.05%
7 | COc1ncc(-c2ccc3nccc(-c4ccnnc4)c3c2)cc1NS(=O)(=O)c1ccc(F)cc1F | -12.4%
8 | CC(C)Oc1ccc(C(=O)N[C@H](CNC(=O)CN(C)C)Cc2ccc(-c3cn4cccc([C@H](C)O)c4n3)cc2)cc1Cl | -23.9%
9 | CC[C@@]1(O)C(=O)OCc2c1cc1n(c2=O)Cc2cc3c(CN(C)C)c(O)ccc3nc2-1 [Topotecan_HCl] | -48.7%
10 | COc1cc([C@@H]2c3cc4c(cc3[C@@H](O[C@@H]3O[C@@H]5CO[C@@H](C)O[C@H]5[C@H](O)[C@H]3O)[C@H]3COC(=O)[C@H]23)OCO4)cc(OC)c1O [Etoposide] | -22.4%
11 | CN(Cc1cnc2nc(N)nc(N)c2n1)c1ccc(C(=O)N[C@@H](CCC(=O)O)C(=O)O)cc1 [Methotrexate] | -7.17%
12 | O=C(Nc1cccc(Cl)c1)Nc1ncc(CCNc2ncnc3ccsc23)s1 [SNS314_Mesylate] | -24.4%
13 | N#CC[C@H](C1CCCC1)n1cc(-c2ncnc3[nH]ccc23)cn1 [Ruxolitinib] | -7.13%
14 | CC(C)(C)c1cnc(CSc2cnc(NC(=O)C3CCNCC3)s2)o1 | -3.83%
15 | Cc1cc2c(C(=O)NC[C@H](C)c3ccccc3)c(O)c(O)cc2c(O)c1-c1c(C)cc2c(C(=O)NC[C@H](C)c3ccccc3)c(O)c(O)cc2c1O [Sabutoclax] | -9.94%
16 | CN(C)CCOc1ccc(/C(=C(/CCCl)c2ccccc2)c2ccccc2)cc1 [Toremifene_Citrate] | 2.31%
17 | Cn1cncc1[C@@](N)(c1ccc(Cl)cc1)c1ccc2c(c1)c(-c1cccc(Cl)c1)cc(=O)n2C [Tipifarnib] | -21.7%

Row | Structure (SMILES) | percent difference in area under dose-response curve
18 | CC[n+]1c(-c2ccccc2)c2cc(N)ccc2c2ccc(N)cc21 [Ethidium_Bromide] | -18.5%
19 | CCNC(=O)c1noc(-c2cc(C(C)C)c(O)cc2O)c1-c1ccc(CN2CCOCC2)cc1 | -30%
20 | CC(C)C[C@H](NC(=O)[C@H](Cc1ccccc1)NC(=O)c1cnccn1)B(O)O [Bortezomib] | -29.8%
21 | C[C@@H](Oc1cc(-n2cnc3ccc(CN4CCN(C)CC4)cc32)sc1C(N)=O)c1ccccc1C(F)(F)F | -20.5%
22 | NC(=O)c1[nH]nc([C@@H]2O[C@H](CO)[C@@H](O)[C@H]2O)c1O [Pyrazofurin] | 5.89%
23 | CC[C@@H]1C(=O)N(C)c2cnc(Nc3ccc(C(=O)NC4CCN(C)CC4)cc3OC)nc2N1C1CCCC1 | -23%
24 | CNc1nc(-c2ccc3c(N)n[nH]c3c2)cc(N2C[C@@H](C(=O)NC3CCCCC3)CC[C@H]2C)n1 | -4.83%
25 | COc1cccc2c1C(=O)c1c(O)c3c(c(O)c1C2=O)C[C@@](O)(C(C)=O)C[C@@H]3O[C@H]1C[C@H](N)[C@H](O)[C@H](C)O1 [Daunorubicin_HCl] | -26.8%
26 | CCCc1cc(-c2nc(-c3ccc(C)cc3)cs2)ccn1 [Fatostatin_A] | -2.81%
27 | CO[C@@H](C(=O)N1Cc2[nH]nc(NC(=O)c3ccc(N4CCN(C)CC4)cc3)c2C1)c1ccccc1 [Danusertib] | -17.3%
28 | O=C(O)c1ccc2cc(-c3ccc(O)c(C45CC6CC(CC(C6)C4)C5)c3)ccc2c1 | -15%
29 | CSc1cccc(Nc2ncc3cc(-c4c(Cl)cccc4Cl)c(=O)n(C)c3n2)c1 | 11.7%
30 | Cc1c(-c2ccc(-c3ccccc3F)cc2)nc2ccc(F)cc2c1C(=O)O [Brequinar] | -6.11%
31 | Cc1cc(Nc2nc(N[C@@H](C)c3ncc(F)cn3)ncc2Cl)[nH]n1 | -7.89%
32 | CC(=O)O[C@H]1C(=O)[C@@]2(C)[C@H]([C@H](OC(=O)c3ccccc3)[C@]3(O)C[C@H](OC(=O)[C@H](O)[C@@H](NC(=O)c4ccccc4)c4ccccc4)C(C)=C1C3(C)C)[C@]1(OC(C)=O)CO[C@@H]1C[C@@H]2O [Paclitaxel] | -45.1%
33 | Cc1nc(Nc2ncc(C(=O)Nc3c(C)cccc3Cl)s2)cc(N2CCN(CCO)CC2)n1 [Dasatinib] | 41.7%
34 | Cc1cccc(-c2[nH]c(C(C)(C)C)nc2-c2ccc3nccnc3c2)n1 | -7.49%
